Data as given in PubChem BioAssay AID1159580 (chemical genetic matrix, 2015).
Out of some 5,500 compounds screened, about 2,000 (36%) were called active. Roughly 18% stayed inconclusive and do not appear here. This is one part of the list. Unmarked numbers belong to inactive results. Rule as the data show it: active = normalized growth mostly below about 0.91 (no sharp cut-off); inconclusive = no clear call, values can overlap the other calls; inactive = mostly above about 0.92.

Assay: chemical genetic growth profiling, strain panel (AID 1159580);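 also: tested at 20 µM; growth read once vehicle control cultures reached saturation at 30 °C; 1 = growth at the plate median or of vehicle wells; lower values mean less growth of the strain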
Conditions: S. cerevisiae deletion strains, growth OD
[1] = locus YDL101C, strain DUN1, active compounds read low
[2] = locus YHR030C, strain SLT2, active compounds read low
[3] = locus YAR019C, strain CDC15, active compounds read low
[4] = locus YBL105C, strain PKC1, active compounds read low
[5] = locus YBR135W, strain CKS1, active compounds read low
[6] = locus YBR136W, strain MEC1, active compounds read low
[7] = locus YBR160W, strain CDC28, active compounds read low
[8] = locus YDL017W, strain CDC7, active compounds read low
[9] = locus YDL028C, strain MPS1, active compounds read low
[10] = locus YDL108W, strain KIN28, active compounds read low
[11] = locus YDL132W, strain cdc53, active compounds read low
[12] = locus YDL214C, strain PRR2, active compounds read low
[13] = locus YDR052C, strain DBF4, active compounds read low
[14] = locus YDR054C, strain cdc34, active compounds read low
[15] = locus YDR226W, strain ADK1, active compounds read low
[16] = locus YDR477W, strain SNF1, active compounds read low
[17] = locus YER123W, strain YCK3, active compounds read low
[18] = locus YER133W, strain GLC7, active compounds read low
[19] = locus YFL009W, strain cdc4, active compounds read low
[20] = locus YFL029C, strain CAK1, active compounds read low
[21] = locus YFR003C, strain YPI1, active compounds read low
[22] = locus YFR019W, strain FAB1, active compounds read low
[23] = locus YFR028C, strain CDC14, active compounds read low
[24] = locus YGR040W, strain KSS1, active compounds read low
[25] = locus YGR052W, strain FMP48, active compounds read low
[26] = locus YGR092W, strain DBF2, active compounds read low
[27] = locus YHR079C, strain IRE1, active compounds read low
[28] = locus YHR082C, strain KSP1, active compounds read low
[29] = locus YHR205W, strain SCH9, active compounds read low
[30] = locus YIL147C, strain SLN1, active compounds read low
[31] = locus YJL095W, strain BCK1, active compounds read low
[32] = locus YJL128C, strain PBS2, active compounds read low
[33] = locus YJL157C, strain FAR1, active compounds read low
[34] = locus YJR016C, strain ILV3, active compounds read low
[35] = locus YJR066W, strain TOR1 (second series), active compounds read low
[36] = locus YJR066W, strain TOR1, active compounds read low
[37] = locus YKL048C, strain ELM1, active compounds read low
[38] = locus YKL067W, strain YNK1, active compounds read low
[39] = locus YKL101W, strain HSL1, active compounds read low
[40] = locus YKL193C, strain SDS22, active compounds read low
[41] = locus YKL203C, strain TOR2, active compounds read low
[42] = locus YLR113W, strain HOG1, active compounds read low
[43] = locus YLR133W, strain CKI1, active compounds read low
[44] = locus YLR403W, strain SFP1, active compounds read low
[45] = locus YML070W, strain DAK1, active compounds read low
[46] = locus YMR001C, strain CDC5, active compounds read low
[47] = locus YMR205C, strain PFK2 (second series), active compounds read low
[48] = locus YMR277W, strain FCP1, active compounds read low
[49] = locus YNL006W, strain LST8, active compounds read low
[50] = locus YNL020C, strain ARK1, active compounds read low
[51] = locus YNL161W, strain CBK1, active compounds read low
[52] = locus YNL183C, strain NPR1, active compounds read low
[53] = locus YNL207W, strain RIO2, active compounds read low
[54] = locus YNL222W, strain SSU72, active compounds read low
[55] = locus YNL307C, strain MCK1 (second series), active compounds read low
[56] = locus YOL078W, strain AVO1, active compounds read low
[57] = locus YOL136C, strain PFK27, active compounds read low
[58] = locus YOR061W, strain CKA2, active compounds read low
[59] = locus YOR119C, strain RIO1, active compounds read low
[60] = locus YOR231W, strain MKK1, active compounds read low
[61] = locus YOR329C, strain SCD5, active compounds read low
[62] = locus YPL031C, strain PHO85, active compounds read low
[63] = locus YPL153C, strain RAD53, active compounds read low
[64] = locus YPL204W, strain HRR25, active compounds read low
[65] = locus YPL209C, strain IPL1, active compounds read low
[66] = locus YPL256C, strain CLN2, active compounds read low
[67] = locus YPR025C, strain CCL1, active compounds read low
[68] = locus YPR106W, strain ISR1, active compounds read low
[69] = locus YPR111W, strain DBF20, active compounds read low
[70] = strain NNK1, active compounds read low
[71] = strain TSCII, active compounds read low

## Cc1onc(-c2c(Cl)cccc2Cl)c1C(=O)N1CCN(c2ncnc3scc(-c4ccccc4)c23)CC1
Locus YAL013W, strain DEP1, active compounds read low
  normalized growth: 0.97
Locus YBR229C, strain ROT2, active compounds read low
  normalized growth: 1
Locus YCL061C, strain MRC1, active compounds read low
  normalized growth: 0.994
[1]
  normalized growth: 0.979
Locus YDL134C, strain PPH21, active compounds read low
  normalized growth: 1
Locus YDR150W, strain NUM1, active compounds read low
  normalized growth: 0.94
Locus YEL061C, strain CIN8, active compounds read low
  normalized growth: 1.02
Locus YGR078C, strain PAC10, active compounds read low
  normalized growth: 1
[2]
  normalized growth: 0.942
Locus YHR087W, strain rtc3, active compounds read low
  normalized growth: 1.01
Locus YJR043C, strain POL32, active compounds read low
  normalized growth: 0.977
Locus YJR075W, strain HOC1, active compounds read low
  normalized growth: 0.997
Locus YKL190W, strain CNB1, active compounds read low
  normalized growth: 1.01
Locus YLR039C, strain RIC1, active compounds read low
  normalized growth: 0.937
Locus YLR058C, strain SHM2 (second series), active compounds read low
  normalized growth: 1.01
Locus YLR085C, strain ARP6, active compounds read low
  normalized growth: 1.01
Locus YLR262C, strain YPT6, active compounds read low
  normalized growth: 0.962
Locus YML094W, strain GIM5, active compounds read low
  normalized growth: 1.01
Locus YMR219W, strain ESC1, active compounds read low
  normalized growth: 1.01
Locus YMR263W, strain SAP30, active compounds read low
  normalized growth: 0.967
Locus YNL128W, strain TEP1, active compounds read low
  normalized growth: 1.01
Locus YNL153C, strain GIM3, active compounds read low
  normalized growth: 0.999
Locus YNL298W, strain CLA4 (second series), active compounds read low
  normalized growth: 1.02
Locus YNL322C, strain KRE1, active compounds read low
  normalized growth: 1.01
Locus YNR030W, strain Alg12, active compounds read low
  normalized growth: 1.01
Locus YPL055C, strain LGE1, active compounds read low
  normalized growth: 1.02
Locus YPL241C, strain CIN2, active compounds read low
  normalized growth: 1.01
Locus YPR135W, strain CTF4, active compounds read low
  normalized growth: 0.923

## Cc1csc2ncnc(N3CCN(C(=S)Nc4ccc(C(F)(F)F)cc4)CC3)c12
[3]
  normalized growth: 0.995
[4]
  normalized growth: 0.987
[5]
  normalized growth: 0.985
[6]
  normalized growth: 1
[7]
  normalized growth: 0.998
[8]
  normalized growth: 1
[9]
  normalized growth: 0.996
[1]
  normalized growth: 0.985
[10]
  normalized growth: 0.993
[11]
  normalized growth: 0.996
[12]
  normalized growth: 0.945
[13]
  normalized growth: 1
[14]
  normalized growth: 0.965
[15]
  normalized growth: 0.994
[16]
  normalized growth: 0.999
[17]
  normalized growth: 0.926
[18]
  normalized growth: 0.964
[19]
  normalized growth: 0.99
[20]
  normalized growth: 0.983
[21]
  normalized growth: 0.996
[22]
  normalized growth: 0.958
[23]
  normalized growth: 0.993
[24]
  normalized growth: 0.978
[25]
  normalized growth: 0.999
[26]
  normalized growth: 0.922
[2]
  normalized growth: 0.919
[27]
  normalized growth: 0.982
[28]
  normalized growth: 1.02
[29]
  normalized growth: 0.908
[30]
  normalized growth: 1.01
[31]
  normalized growth: 0.938
[32]
  normalized growth: 0.92
[33]
  normalized growth: 0.942
[34]
  normalized growth: 0.995
[35]
  normalized growth: 0.908
[36]
  normalized growth: 1.02
[37]
  normalized growth: 0.979
[38]
  normalized growth: 0.968
[39]
  normalized growth: 0.959
[40]
  normalized growth: 0.996
[41]
  normalized growth: 1.01
[42]
  normalized growth: 0.816 (active)
[43]
  normalized growth: 0.95
[44]
  normalized growth: 0.955
[45]
  normalized growth: 0.94
[46]
  normalized growth: 0.999
[47]
  normalized growth: 0.954
[48]
  normalized growth: 0.986
[49]
  normalized growth: 0.989
[50]
  normalized growth: 0.949
[51]
  normalized growth: 0.997
[52]
  normalized growth: 0.987
[53]
  normalized growth: 0.991
[54]
  normalized growth: 0.986
[55]
  normalized growth: 0.958
[56]
  normalized growth: 0.989
[57]
  normalized growth: 0.933
[58]
  normalized growth: 0.94
[59]
  normalized growth: 1.01
[60]
  normalized growth: 0.909
[61]
  normalized growth: 0.998
[62]
  normalized growth: 0.982
[63]
  normalized growth: 0.932
[64]
  normalized growth: 0.963
[65]
  normalized growth: 0.977
[66]
  normalized growth: 0.91
[67]
  normalized growth: 0.984
[68]
  normalized growth: 0.979
[69]
  normalized growth: 0.978
[70]
  normalized growth: 0.988
[71]
  normalized growth: 1

## Cc1csc2c(N3CCN(C(=S)Nc4ccc(C(F)(F)F)cc4)CC3)ncnc12
[3]
  normalized growth: 0.985
[4]
  normalized growth: 0.989
[5]
  normalized growth: 0.981
[6]
  normalized growth: 0.982
[7]
  normalized growth: 0.979
[8]
  normalized growth: 0.992
[9]
  normalized growth: 0.981
[1]
  normalized growth: 0.988
[10]
  normalized growth: 0.99
[11]
  normalized growth: 0.998
[12]
  normalized growth: 0.956
[13]
  normalized growth: 0.999
[14]
  normalized growth: 0.997
[15]
  normalized growth: 0.997
[16]
  normalized growth: 0.983
[17]
  normalized growth: 0.937
[18]
  normalized growth: 0.974
[19]
  normalized growth: 0.992
[20]
  normalized growth: 0.991
[21]
  normalized growth: 0.992
[22]
  normalized growth: 0.965
[23]
  normalized growth: 0.978
[24]
  normalized growth: 0.959
[25]
  normalized growth: 1.02
[26]
  normalized growth: 0.972
[2]
  normalized growth: 0.979
[27]
  normalized growth: 0.991
[28]
  normalized growth: 1.04
[29]
  normalized growth: 0.919
[30]
  normalized growth: 0.992
[31]
  normalized growth: 0.982
[32]
  normalized growth: 0.96
[33]
  normalized growth: 0.944
[34]
  normalized growth: 0.993
[35]
  normalized growth: 0.928
[36]
  normalized growth: 1.06
[37]
  normalized growth: 0.965
[38]
  normalized growth: 0.963
[39]
  normalized growth: 0.944
[40]
  normalized growth: 0.986
[41]
  normalized growth: 1.03
[42]
  normalized growth: 0.826 (active)
[43]
  normalized growth: 0.959
[44]
  normalized growth: 0.956
[45]
  normalized growth: 0.924
[46]
  normalized growth: 1
[47]
  normalized growth: 0.949
[48]
  normalized growth: 0.987
[49]
  normalized growth: 0.988
[50]
  normalized growth: 0.956
[51]
  normalized growth: 0.98
[52]
  normalized growth: 0.996
[53]
  normalized growth: 0.978
[54]
  normalized growth: 0.991
[55]
  normalized growth: 0.937
[56]
  normalized growth: 0.992
[57]
  normalized growth: 0.922
[58]
  normalized growth: 0.964
[59]
  normalized growth: 1.03
[60]
  normalized growth: 0.928
[61]
  normalized growth: 0.986
[62]
  normalized growth: 0.986
[63]
  normalized growth: 0.979
[64]
  normalized growth: 0.941
[65]
  normalized growth: 0.984
[66]
  normalized growth: 0.942
[67]
  normalized growth: 0.982
[68]
  normalized growth: 0.975
[69]
  normalized growth: 0.977
[70]
  normalized growth: 0.967
[71]
  normalized growth: 0.992
